# The list is not random: actives were taken first. Their share in the collection is about 1.3%.
# IL2 activator: activates IL-2 in a cell-based reporter assay; actives 0.065% (n = 360,000); activation, % (series mostly up to about 46 µM); IL-2 activation reporter assay, cell-based qHTS; stimulated with anti-CD3/CD4/CD28 beads; in transgenic mouse T cells; in the data active = activation above about 50%; inconclusive = mostly about 30% to 49%; also: 0% is about no effect
#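 Screening format: compound pinned onto unstimulated transgenic mouse T cells, 60 min incubation, then anti-CD3/anti-CD4/anti-CD28 bead stimulation for 18 hours at 37 degrees C, followed by EGFP and DsRed detection.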
# TRPML1 inh: inhibitors of human TRPML1 channel; activity change, negative = inhibition, % (concentration not given with the values); TRPML1-inducible cells, Ca2+ dye fluorescence, FDSS; active compounds read low; inhibition of EC80 agonist-evoked calcium signal; Q9GZU1; actives 0.02% (n = 390,000); in the data active = activity change below about -50%; inconclusive = between about -30% and that limit;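 also: stimulus is agonist 54-4 at its EC80 concentration; % is scaled to controls: 0 for no effect and ±100 for the full control effect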
#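 Tet-induced TRPML1-DL cells loaded with Ca8 no-wash calcium dye were read kinetically on FDSS. Compound addition was followed by EC80 agonist 54-4 (4 uM final); inhibition was read over 110 s.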
# TSG101-PTAP inh: blocks PTAP/TSG101 interaction to inhibit HIV-1 budding | Q99816 | Fluorescence polarization, FITC-PTAP peptide / Tsg101 binding | Potency, µM (doses to about 115 µM), for inactives: at the top dose activity change, negative = inhibition, most hits filed as inhibitors | 340,000 tested, under 10 active | AID 493005; active = well fitted inhibition curve with a large enough effect in the main read-out, with a control signal flat, not every such curve was filed as active; inconclusive = small, poorly fitted or top-dose-only effect, or effect the other way, or a change in a side signal; inactive = no such curve, though single readings can be large or run the other way; also: potency is read from the fitted curve at half-maximal effect; % of control where 0% means no effect
# Target sequence (Q99816 whole entry, looked up): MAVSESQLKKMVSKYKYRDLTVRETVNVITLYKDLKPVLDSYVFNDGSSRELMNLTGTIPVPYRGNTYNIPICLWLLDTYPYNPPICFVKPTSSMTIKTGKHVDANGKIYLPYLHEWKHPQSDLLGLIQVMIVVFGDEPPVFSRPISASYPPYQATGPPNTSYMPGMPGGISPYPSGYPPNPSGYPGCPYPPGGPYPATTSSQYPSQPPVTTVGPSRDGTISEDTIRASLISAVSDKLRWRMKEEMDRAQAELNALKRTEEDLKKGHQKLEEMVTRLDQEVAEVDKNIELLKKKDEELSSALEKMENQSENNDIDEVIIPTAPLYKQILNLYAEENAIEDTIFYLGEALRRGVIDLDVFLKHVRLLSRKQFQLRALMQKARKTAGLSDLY
#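 Steps: Tsg101 binding domain dispensed (10 uM final), compounds pinned in DMSO, FITC-labeled PTAP-motif peptide added (50 nM final); after 20 min binding at room temperature, polarization measured.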
# TRPML1 agonist: agonists of human TRPML1 channel; Q9GZU1; activation, % (test concentration not listed); TRPML1-expressing cells, Ca2+ dye fluorescence, FDSS; actives 0.12% (n = 410,000); in the data active = activation above about 50%; inconclusive = mostly about 30% to 49%; also: 0% is about no effect
#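 TRPML1-DL cells, Tet-induced overnight (~16 h, 37 degrees C), loaded 45-90 min at room temperature with Ca8 no-wash calcium dye plus quencher. FDSS fluorescence: 10 s baseline, compound pin-transfer, 110 s agonist read, then EC80 54-4 (4uM final) and 110 s antagonist read.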
# PKM2 act: activators of human pyruvate kinase M2. P14618. purified PKM2, Kinase-Glo ATP luminescence, activation; response scale: 0% is enzyme alone, no compound. Potency, µM (doses to about 57.5 µM), for inactives: at the top dose activation, usual class: activators. actives 0.34% (n = 260,000); also: potency is read from the fitted curve at half-maximal effect; % is scaled to controls: 0 for no effect and ±100 for the full control effect; nearly all actives have a fitted effect of over 55% in size
#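 hPK-M2, >95% pure; 0.1 mM ADP / 0.5 mM PEP final; imidazole pH7.2 buffer w/ 7 mM MgCl2, 50 mM KCl; 1 h RT; Kinase-Glo lum. Intermediate enzyme activity for dual inhibitor/activator qHTS.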
# BRCA1 expr up: increases BRCA1 expression; actives 1.1% (n = 380,000); MCF7-BRCA1-FFLuc reporter, luminescence, 48 h; response scale: scaled: vehicle 0%, 10 µM genistein 100%; Potency, µM (top dose mostly 46.1 µM), inactives show at the top dose activation, hits mostly activators; AID 624202; also: potency is read from the fitted curve at half-maximal effect; nearly all actives have a fitted effect of over 80% in size
#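 MCF7 cells carrying a BRCA1-firefly luciferase reporter (2000 cells/well, phenol-red free MEM) were attached for 2 h at 37 °C, then given compounds for 48 h. Luminescence was read 15 min after luciferase reagent; activity normalized to genistein (10 microM) and DMSO.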
# An asterisk follows results filed as active; ? = inconclusive; · = no result shown; [ ] = dose if it differs, or a comment. Unless noted, calls follow the shape of the dose curve; as a rule, active = well fitted activation curve with a large enough effect; inconclusive = small, poorly fitted or top-dose-only effect; inactive = no such curve, though single readings can be large or run the other way.
SMILES,IL2 activator,TRPML1 inh,TSG101-PTAP inh,TRPML1 agonist,PKM2 act,BRCA1 expr up
CCOc1ccc(OCc2ccc(C(=O)NCc3cccnc3)o2)cc1,0,-6,1%,-1,2%,11µM*
CC(C)(C)c1ccc(S(=O)(=O)Nc2ccc3c(c2)COC3=O)cc1,0,12,-3%,1,-3%,-20%
Cc1cc(C)c(S(=O)(=O)N2CCC(n3c(C(F)(F)F)nc4cccnc43)CC2)c(C)c1,·,0,·,0,·,·
O=C(CSc1nc2ccccc2[nH]1)Nc1ccc2c(c1)OCCO2,-1,1,-4%,4,0%,10µM*
CCc1ccc(NC(=O)CCCN2C(=O)C3CC=CCC3C2=O)cc1 (stereo not given),-1,17,0%,-1,-1%,7.9µM*
O=C(COc1ccc(S(=O)(=O)NCc2ccccc2)cc1Cl)NCc1ccccn1,-1,19,2%,1,·,-16%
Cc1cccc(S(=O)(=O)N2CCN(c3nc(-c4cccs4)nc4ccccc34)CC2)c1,·,·,·,0,·,0%
CCCOc1ccc(Cc2nn3c(=O)/c(=C/c4ccco4)sc3nc2=O)cc1,1,0,-2%,50*,2%,-3%
Cc1ccc(CONC(=O)c2cccc(C)c2)cc1,1,-11,-1%,0,·,8.9µM*
COC(=O)c1ccc(COC(=O)CNC(=O)CNC(=O)c2ccc(OC)cc2)cc1,3,-7,-5%,1,·,-26%
COc1ccc(CNc2nc(-c3ccccc3)nn2C(=O)c2cccs2)cc1,2,8,-6%,1,-5%,44%
C/C(N)=C(/C#N)C(=O)CSc1ncnc2ccccc12,1,0,?,1,1%,-63%
CC(=C/c1ccco1)/C=N/N1CCN(c2ccccc2)CC1,-1,-5,-3%,1,-45%,-4%[1.84 µM]
COc1ccc(Nc2oc(-c3cccs3)nc2C#N)cc1,-1,-2,-7%,1,-1%,1.4µM*
O=C(CSc1nc2c(c(=O)[nH]1)CN(Cc1ccc(F)cc1)CC2)Nc1ccc(F)cc1,1,-14,-4%,1,16µM*,-28%
COC(=O)c1c(C)nc(C)c(C(=O)OC)c1-c1cccs1,-1,-3,4%,0,13%,-22%
CCCCCCCCN1[C@@H](CC(=O)O)c2ccc(/C=C/C(=O)O)cc2S1(=O)=O,·,·,·,0,·,·
CC(=O)Nc1ccc(C(=O)COC(=O)C2CC2C)c(F)c1 (stereo not given),0,-7,-4%,0,·,6.3µM*
O=C(c1ccc2c(=O)n(Cc3ccco3)c(=S)[nH]c2c1)N1CCN(c2ccccc2)CC1,-1,0,-1%,-1,13µM*,-33%
CS(=O)(=O)N1CCN(/[N+]([O-])=N/Oc2ccc([N+](=O)[O-])cc2[N+](=O)[O-])CC1 (tested in a mixture with another compound),·,-16,·,2,·,21%
COc1cc2nc(/C=C/c3ccc(N(C)C)cc3)sc2cc1SC,24,-12,?,120*,0%,-15%
Cc1cccc(C(=O)NC(=O)Nc2c(C)cc(C)nc2C)c1,0,-8,-1%,1,-44%,4µM*
Cc1ccc2nccnc2c1,·,·,·,0,·,·
Cc1ccc2[nH]c(CSc3nnc(NC(=O)c4ccc(Cl)cc4)s3)cc(=O)c2c1,·,-2,·,1,·,·
COc1ccc(-n2c(SCC(=O)Nc3ccc4c(c3)OCO4)nc3c([nH]c4ccccc43)c2=O)cc1,·,-2,·,0,·,22%
SMILES,IL2 activator,TRPML1 inh,TSG101-PTAP inh,TRPML1 agonist,PKM2 act,BRCA1 expr up
CCc1cccc(NC(=O)c2cc3c(=O)n(Cc4ccc(OC)cc4)ccc3nc2C)c1,·,7,·,1,·,·
Cc1nc(NC(=O)c2oc3ccccc3c2C)sc1C(=O)N(C)C,-4,12,-3%,0,-14%,13µM*
Cc1ccc2c(C(=O)CNC3=NCCS3)c(C)[nH]c2c1,·,·,·,-1,·,-10%
Cc1cccc(NC(=O)c2ccc(OCC3CCCO3)cc2)c1C (stereo not given),0,-2,-2%,-1,0%,14µM*
COC(=O)c1ccc(C(c2c(N)n(Cc3ccccc3)c(=O)n(C)c2=O)N2CCOCC2)cc1 (stereo not given),0,-10,-2%,4,13µM*,-25%
O=[N+]([O-])c1ccc(N/N=C/c2cccs2)nc1,0,30,-1%,2,·,4µM*
COc1ccc(N(Cc2cccs2)C(=O)c2ccc(Br)o2)cc1,·,-17,·,6,·,·
CCOc1ccc(C(=O)NCC(c2ccc3c(c2)OCO3)N2CCN(c3ccccc3F)CC2)cc1 (stereo not given),·,7,·,2,·,·
C=CCn1c(=O)/c(=C/c2ccsc2)s/c1=C(\C#N)C(=O)NCCN1CCOCC1,60*,12,?,0,·,-5%
O=C(Cn1nnc(-c2ccccc2F)n1)Nc1ccc2c(c1)OCCO2,-1,-3,-1%,0,-2%,8.9µM*
Nc1nc(SCc2ccccc2)sc1C(=O)N1CCCCC1,-3,15,·,0,·,2.2µM*
O=C(NN=Cc1ccccc1O)c1cccc([N+](=O)[O-])c1,-1,13,-4%,0,·,-112%
COC(=O)c1cc(Cl)c(NC(=O)c2ccc(C(C)(C)C)cc2)cc1OC,-2,27,-2%,2,0%,3.5µM*
C=CCNC(=O)C(C#N)c1nc2ccccc2nc1N1CCN(Cc2ccccc2)CC1 (stereo not given),67*,16,?,0,-3%,-15%
COc1ccc(Cl)c(Cn2c(NCCN)nc3c2c(=O)n(C)c(=O)n3C)c1,·,24,·,-1,·,·
CCOC(=O)c1ccc(NC(=O)N(CC)CC)cc1,0,0,-8%,-1,4%,2.5µM*
Cc1cc(C)cc(NC(=O)CSc2nnc(-c3ccccc3C)o2)c1,-1,-7,-2%,0,-9%,?
COc1ccc(C(=O)Nc2cc(C(=O)c3ccccc3)c(C)oc2=O)cc1,-2,-9,0%,0,?,17%
COc1cc(SC)ccc1C(=O)Nc1ccc(C)cc1C,0,14,0%,2,-5%,7.9µM*
Cc1ccc(NC(=O)c2nc(SCc3ccccc3F)ncc2Cl)cc1,·,·,·,-1,·,-21%
Cc1nc(N2CCN(c3ccccn3)CC2)c2c(C)c(C(=O)Nc3ccc(F)cc3Cl)sc2n1,0,-20,-3%,97*,·,5%
N/C(=N\OC(=O)Oc1ccccc1)c1cccc([N+](=O)[O-])c1,-1,-3,2%,0,1%,-20%
CCOC(=O)C1=C(C)N(c2ccc(C)c(C)c2)C(=O)/C1=C\c1ccco1,-2,16,3%,0,-1%,2%

# Screens as filed in PubChem BioAssay.
